Test results taken from PubChem BioAssay (Tox21).
Records with an inconclusive call do not appear. The source made the active and inactive calls. Unless noted, calls come from the whole dose curve; as a rule, active = well fitted curve in the direction sought with a large enough effect in the repeat runs; inconclusive = weak or mixed curves; inactive = no such curve, though single readings can be large; an effect the other way counts as inactive or inconclusive.

Tests used:
[1] = qHTS assay to identify small molecule antagonists of the estrogen related receptor (ERR) signaling pathway from Tox21 library - cell viability counter screen (AID 1224834); note: nearly all actives have a fitted effect of over 30% in size
In short: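 Cytotoxicity of test substances is gauged in the same ERR cells used for the antagonist screen, after 17.5 h of compound treatment at 37 C, by CellTiter-Fluor fluorescence measured after 30 min.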

[2] = molecular target: Luciferin 4-monooxygenase (Photinus pyralis) (UniProt P08659); assay: qHTS assay to identify small molecule inhibitors of firefly luciferase (AID 1224835); note: nearly all actives have a fitted effect of over 25% in size
Sequence of Luciferin 4-monooxygenase (Photinus pyralis) (P08659 whole entry, looked up): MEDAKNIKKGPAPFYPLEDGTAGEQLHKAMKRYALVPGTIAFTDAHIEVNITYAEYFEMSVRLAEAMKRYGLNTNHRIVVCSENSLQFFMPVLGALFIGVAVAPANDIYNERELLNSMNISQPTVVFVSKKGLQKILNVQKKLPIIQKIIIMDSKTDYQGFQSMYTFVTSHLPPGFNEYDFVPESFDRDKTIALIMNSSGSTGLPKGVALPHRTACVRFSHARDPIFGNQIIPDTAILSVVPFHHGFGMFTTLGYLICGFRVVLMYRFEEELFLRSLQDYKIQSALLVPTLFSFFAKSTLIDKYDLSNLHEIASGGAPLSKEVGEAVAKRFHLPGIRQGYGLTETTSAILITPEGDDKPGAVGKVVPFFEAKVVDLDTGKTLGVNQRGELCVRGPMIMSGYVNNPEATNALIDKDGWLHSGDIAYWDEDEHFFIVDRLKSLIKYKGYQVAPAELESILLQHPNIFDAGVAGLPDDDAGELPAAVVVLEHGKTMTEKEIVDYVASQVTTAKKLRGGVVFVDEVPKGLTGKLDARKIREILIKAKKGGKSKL
In short: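 Quantitative HTS format; KM concentrations of both substrates. Purified P. pyralis FLuc activity quantified from luminescence images.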

[3] = qHTS assay to identify small molecule agonists of the constitutive androstane receptor (CAR) signaling pathway - cell viability counter screen (AID 1224836); note: nearly all actives have a fitted effect of over 45% in size
In short: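 Multiplexed viability check: HepG2-CYP2B6-hCAR cells, 15-point compound dosing, 0.75 uM PK11195 final, 23 h at 37 C, CellTiter-Fluor fluorescence.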

[4] = qHTS assay to identify small molecule antagonists of the constitutive androstane receptor (CAR) signaling pathway - cell viability counter screen (AID 1224837); note: nearly all actives have a fitted effect of over 45% in size
In short: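 Multiplexed cytotoxicity read-out for the CAR antagonist screen: double-stable HepG2-CYP2B6-hCAR cells co-treated with 50 nM CITCO (final) and compound over 15 concentrations, incubated 23 hr, then assessed by CellTiter-Fluor fluorescence.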

[5] = molecular target: Nuclear receptor subfamily 1 group I member 3 (Homo sapiens) (UniProt Q14994); assay: qHTS assay to identify small molecule antagonists of the constitutive androstane receptor (CAR) signaling pathway (AID 1224838); note: nearly all actives have a fitted effect of over 40% in size
Sequence of Nuclear receptor subfamily 1 group I member 3 (Homo sapiens) (Q14994 whole entry, looked up): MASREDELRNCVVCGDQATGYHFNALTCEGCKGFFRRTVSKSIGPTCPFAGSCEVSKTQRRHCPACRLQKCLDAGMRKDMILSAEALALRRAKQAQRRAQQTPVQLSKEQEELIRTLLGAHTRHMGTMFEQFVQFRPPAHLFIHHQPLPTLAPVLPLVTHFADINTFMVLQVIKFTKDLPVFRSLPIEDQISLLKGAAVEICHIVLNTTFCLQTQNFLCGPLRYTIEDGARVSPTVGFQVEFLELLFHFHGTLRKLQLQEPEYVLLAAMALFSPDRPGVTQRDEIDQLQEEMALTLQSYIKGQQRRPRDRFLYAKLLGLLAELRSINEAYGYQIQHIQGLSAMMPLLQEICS
In short: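 Compounds were titrated across 15 concentrations onto HepG2 cells double-stably expressing hCAR and a CYP2B6-2.2kb reporter, together with 50 nM CITCO (final). After 24 h at 37 C, luciferase activity was measured by luminescence.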

[6] = molecular target: Nuclear receptor subfamily 1 group I member 3 (Homo sapiens) (UniProt Q14994); assay: qHTS assay to identify small molecule agonists of the constitutive androstane receptor (CAR) signaling pathway (AID 1224839); note: nearly all actives have a fitted effect of over 15% in size; note: potency is the fitted concentration of half-maximal effect;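 for activation: HepG2 cells stably carrying human CAR and a CYP2B6 luciferase reporter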
In short: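 Using human hepatoma HepG2 cells engineered with hCAR and a CYP2B6-2.2kb reporter, 15-concentration compound series were incubated 24 h alongside PK11195 at 0.75 uM final, with luminescence quantified afterwards.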

[7] = qHTS assay to identify small molecule antagonists of the estrogen related receptor signaling pathway with the pleiotropic PPARgamma coactivator (PGC) from Tox21 10K library - cell viability counter screen (AID 1224840; active = well fitted cell-killing curve with a large enough effect in the repeat runs, not every such curve was filed as active; note: nearly all actives have a fitted effect of over 40% in size)
In short: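 Step one, plate 2,000 PGC/ERR cells per well; step two, incubate 6 h at 37 C/5% CO2; step three, pin-transfer compounds; step four, incubate 17.5 h; step five, add CellTiter-Fluor and read fluorescence after 30 min.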

[8] = molecular target: Thyrotropin receptor (Homo sapiens) (UniProt P16473); assay: qHTS assay to identify small molecule agonists of the thyroid stimulating hormone receptor (TSHR) signaling pathway (AID 1224843; calls by dose curve; note: nearly all actives have a fitted effect of over 45% in size)
Sequence of Thyrotropin receptor (Homo sapiens) (P16473 whole entry, looked up): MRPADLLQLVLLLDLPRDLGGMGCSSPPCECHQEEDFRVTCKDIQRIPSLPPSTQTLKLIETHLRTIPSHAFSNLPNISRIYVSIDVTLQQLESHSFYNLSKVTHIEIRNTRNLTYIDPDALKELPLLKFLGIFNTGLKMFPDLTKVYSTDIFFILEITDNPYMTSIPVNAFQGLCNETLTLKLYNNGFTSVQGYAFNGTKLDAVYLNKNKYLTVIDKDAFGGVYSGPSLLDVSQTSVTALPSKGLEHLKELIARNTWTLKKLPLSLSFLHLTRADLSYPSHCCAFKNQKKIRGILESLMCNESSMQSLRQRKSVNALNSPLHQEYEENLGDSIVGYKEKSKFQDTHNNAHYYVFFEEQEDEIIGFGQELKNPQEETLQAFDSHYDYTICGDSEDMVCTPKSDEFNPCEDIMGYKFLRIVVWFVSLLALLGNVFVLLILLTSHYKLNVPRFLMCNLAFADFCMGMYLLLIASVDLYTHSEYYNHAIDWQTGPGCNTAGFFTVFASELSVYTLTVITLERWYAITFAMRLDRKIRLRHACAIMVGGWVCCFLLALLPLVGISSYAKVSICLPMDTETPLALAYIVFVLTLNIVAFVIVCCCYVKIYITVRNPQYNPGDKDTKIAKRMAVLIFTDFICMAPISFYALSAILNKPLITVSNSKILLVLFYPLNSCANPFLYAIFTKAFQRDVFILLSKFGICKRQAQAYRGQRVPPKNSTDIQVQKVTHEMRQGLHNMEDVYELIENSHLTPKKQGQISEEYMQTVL
In short: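 Cell line HEK293 with TSHR; density 800/well. Exposure 30 min RT. Readout HTRF cAMP (cAMP-d2/anti-cAMP-cryptate), 1 h RT before reading.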

[9] = qHTS assay to identify small molecule agonists of the hypoxia (HIF-1) signaling pathway - cell viability counter screen (AID 1224844; calls by dose curve; note: nearly all actives have a fitted effect of over 50% in size)
In short: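 Tox21 10K compounds were added to HRE-bla ME-180 cells (0.5% dialyzed FBS) and incubated 17 hrs at 37C; ATP-based CellTiter-Glo luminescence then reported cell viability in the same wells.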

[10] = qHTS assay to identify small molecule agonists of H2AX (AID 1224845; active = well fitted activation curve with a large enough effect in the signal ratio in the repeat runs, not every such curve was filed as active; the % refers to the signal ratio)
In short: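 Wild-type CHO-K1 cells plated overnight, then exposed 3 hr at 37C to compounds at 15 concentrations (0.76% DMSO). Lysed, then HTRF anti-pH2AX(S139)-cryptate/anti-H2AX-d2 detection after 24 hr at room temperature; emissions 665 and 620 nm.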

[11] = qHTS assay to identify small molecule agonists of the hypoxia (HIF-1) signaling pathway (AID 1224846; active = well fitted activation curve with a large enough effect in the signal ratio in the repeat runs, not every such curve was filed as active; the % refers to the signal ratio)
In short: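 Steps: seed ME-180 HRE-bla cells (2,000/well, 0.5% dialyzed FBS); incubate 5 hrs at 37C; pin-transfer compounds or DMSO; incubate 17 hrs; add LiveBLAzer B/G substrate CCF4-AM; measure reporter activation by FRET.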

[12] = qHTS assay to identify small molecule agonists of H2AX - cell viability counter screen (AID 1224847; calls by dose curve; note: top concentration of the series differs between compounds; nearly all actives have a fitted effect of over 30% in size)
In short: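 After overnight plating of 1000 CHO-K1 cells per well, a 15-concentration compound series was applied for 3 hr at 37C. Luminescence from CellTiter-Glo, read following 30 min at room temperature, reflected cell viability.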

[13] = qHTS RealTime-Glo MT Cell Viability Assay in HepG2 cells - 24 hour (AID 1224867); note: nearly all actives have a fitted effect of over 50% in size
In short: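 HepG2 suspension premixed with RealTime-Glo reagents is plated at 600 cells per well and left 5 h at 37 C/5% CO2. Compounds in DMSO then go in, and bioluminescence reflecting viable cell number is recorded over 40 h.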

[14] = qHTS RealTime-Glo MT Cell Viability Assay in HEK293 cells - 32 hour (AID 1224868); note: top concentration of the series differs between compounds; nearly all actives have a fitted effect of over 50% in size
In short: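 Reads taken at 0, 8, 16, 24, 32 and 40 h from the same wells. HEK293 cells (600/well) carried RealTime-Glo reagents from seeding, with compound added after a 5 h settle at 37 C.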

[15] = A CellTox Green Cytotoxicity Assay to monitor cytotoxicity in HEK293 cells - 0 hour (AID 1224869); note: nearly all actives have a fitted effect of over 50% in size
In short: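 Cytotoxicity was tracked continuously in HEK293 cells by a DNA-binding dye excluded from viable cells. Compounds were transferred in DMSO 5 h after seeding; fluorescence was recorded at intervals up to 40 h.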

[16] = qHTS RealTime-Glo MT Cell Viability Assay in HepG2 cells - 40 hour (AID 1224870); note: nearly all actives have a fitted effect of over 50% in size
In short: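 HepG2 cells mixed with RealTime-Glo MT reagents (NanoLuc plus cell-permeant prosubstrate) were seeded at 600 cells/well, incubated 5 h at 37 C/5% CO2, then pinned with compounds in DMSO; nonlytic luminescence tracked viability during 40 h treatment.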

[17] = qHTS assay to identify small molecule antagonists of the estrogen related receptor signaling pathway with the pleiotropic PPARgamma coactivator (PGC) from Tox21 10K library (AID 1224841; call rule not given here)
In short: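 Antagonism in this quantitative HTS is taken from loss of luciferase signal in PGC/ERR cells. Cells (2,000/well) are treated with compounds in DMSO after a 6 h settling period and read by One-Glo luminescence after 18 h.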

[18] = qHTS assay to identify small molecule agonists of the estrogen related receptor signaling pathway with the pleiotropic PPARgamma coactivator (PGC) from Tox21 10K library (AID 1224842); note: nearly all actives have a fitted effect of over 15% in size
In short: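 PGC/ERR reporter cells (NTP line) were seeded 2,000 per well, rested 6 h at 37 C/5% CO2, then pin-dosed with compounds in DMSO for 18 h at 37 C; luciferase read by One-Glo luminescence after 30 min at room temperature.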

[19] = qHTS assay to identify small molecule antagonists of the estrogen related receptor (ERR) signaling pathway from Tox21 library (AID 1224848); note: nearly all actives have a fitted effect of over 50% in size
In short: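 Screening used an ERR reporter line supplied by NTP, exposed for 18 h at 37 C to library compounds delivered in DMSO. Signal was luciferase luminescence developed with ONE-Glo at room temperature for 30 min.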

[20] = qHTS assay to identify small molecule agonists of the estrogen related receptor (ERR) signaling pathway from Tox21 library (AID 1224849; calls by dose curve; note: nearly all actives have a fitted effect of over 15% in size); details: ERR reporter cell line, ONE-Glo luciferase, 18 h; at 92.4 µM (top of the series) unless noted
In short: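 Agonist signal is luciferase luminescence from an ERR reporter cell line treated 18 h at 37 C with DMSO-dissolved compounds, read 30 min after ONE-Glo addition at room temperature.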
% is set by controls: 0 for no effect and ±100 for the full control effect.

C/C=C/CC#N
inactive: Potency [1] | Potency [2] | Potency [3] | Potency [4] | Potency [5] | Potency [6] | Potency [7] | Potency [8] | Potency [9] | outcome [10] | outcome [11] | Potency [12] | Potency [13] | Potency [14] | outcome [15] | Potency [16]

ClCC1CO1 (stereo unspecified)
inactive: Potency [1] | Potency [2] | Potency [3] | Potency [4] | Potency [5] | Potency [6] | Potency [7] | Potency [17] | Potency [18] | Potency [8] | Potency [9] | outcome [10] | outcome [11] | Potency [12] | Potency [19] | activity change, positive = activation [20] -2.49% | Potency [13] | Potency [14] | outcome [15] | Potency [16]

CCCCCCC1CCOC1=O (stereo unspecified)
inactive: Potency [1] | Potency [2] | Potency [3] | Potency [4] | Potency [5] | Potency [6] | Potency [7] | Potency [17] | Potency [18] | Potency [8] | Potency [9] | Potency [12] | Potency [19] | activity change, positive = activation [20] 0.0938% | Potency [13] | Potency [14] | outcome [15] | Potency [16]

CCOC(=O)C(SP(=S)(OC)OC)c1ccccc1 (stereo unspecified)
inactive: Potency [1] | Potency [2] | Potency [3] | Potency [4] | Potency [5] | Potency [7] | Potency [17] | Potency [18] | Potency [8] | Potency [9] | outcome [11] | Potency [19] | activity change, positive = activation [20] -11.8% | Potency [13] | Potency [14] | outcome [15] | Potency [16]
active: Potency [6] 30.6 µM

Cl/C=C/CCl
inactive: Potency [1] | Potency [2] | Potency [3] | Potency [4] | Potency [5] | Potency [6] | Potency [7] | Potency [17] | Potency [18] | Potency [8] | Potency [9] | outcome [10] | outcome [11] | Potency [12] | Potency [19] | activity change, positive = activation [20] 5.39% | Potency [13] | Potency [14] | outcome [15] | Potency [16]

C#CCOC(=O)/C=C(C)/C=C/CC(C)CCCC(C)C (stereo unspecified)
inactive: Potency [1] | Potency [2] | Potency [3] | Potency [4] | Potency [5] | Potency [6] | Potency [7] | Potency [17] | Potency [18] | Potency [8] | Potency [9] | outcome [10] | outcome [11] | Potency [12] | Potency [19] | activity change, positive = activation [20] 0.281% | Potency [13] | Potency [14] | outcome [15] | Potency [16]

CC(=O)OCC1=C(C(=O)O)N2C(=O)[C@@H](N)[C@H]2SC1
inactive: viability change, negative = cytotoxic [1] 3.81% [at 19 µM] | activity change, negative = inhibition [2] 5.1% [at 23.6 µM] | viability change, negative = cytotoxic [3] 12.6% [at 19 µM] | activity change, negative = cytotoxicity [4] 5.22% [at 19 µM] | activity, negative = inhibition [5] 0.319% [at 19 µM] | activation [6] 4.04% [at 19 µM] | viability change, negative = cytotoxic [7] 9.03% [at 19 µM] | activity, negative = inhibition [17] -8.84% [at 19 µM] | activation [18] -2.61% [at 19 µM] | activation [8] 9.8% [at 19 µM] | activity change, negative = cytotoxicity [9] -17.2% [at 15.8 µM] | activation (H2AX phosphorylation) [10] 0.102% [at 31.6 µM] | activity change, negative = cytotoxicity [12] 3.73% [at 31.6 µM] | activity, negative = inhibition [19] 15.1% [at 19 µM] | activity change, positive = activation [20] 9.57% [at 19 µM] | activity change, negative = cytotoxicity [13] 0.275% [at 15.8 µM] | activity change, negative = cytotoxic [14] 19.8% [at 15.8 µM] | cytotoxicity [15] 1.32% [at 15.8 µM] | activity change, negative = cytotoxic [16] 3.09% [at 15.8 µM]
